Glioma ERSR ind: ER stress response induction in glioma; U87-MG GRP78 promoter luciferase reporter, 16 h; Potency, µM, for inactives: top-dose activation, actives largely listed as activators; 420,000 compounds, 0.02% hits; AID 602332; active means well fitted activation curve with a large enough effect; further: potency means the concentration at half of the fitted maximal effect; series mostly up to about 76 µM; % of control where 0% means no effect; nearly all actives have a fitted effect of over 35% in size
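Stably transfected U87-MG glioma cells carrying a GRP78-based luciferase sensor; 16 h compound incubation. Luminescence end-point read 10 min after Bright-Glo addition at room temperature.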
TRHR enhancer: TRH receptor (human) allosteric enhancement | TRHR cells, fluo-8 calcium fluorescence, EC20 TRH enhancement | enhancement, % at 2 µM | P34981 | 360,000 compounds, 0.66% hits; in the data active means enhancement above about 30%; further: 0% is about no effect
Target sequence (P34981 whole entry, looked up): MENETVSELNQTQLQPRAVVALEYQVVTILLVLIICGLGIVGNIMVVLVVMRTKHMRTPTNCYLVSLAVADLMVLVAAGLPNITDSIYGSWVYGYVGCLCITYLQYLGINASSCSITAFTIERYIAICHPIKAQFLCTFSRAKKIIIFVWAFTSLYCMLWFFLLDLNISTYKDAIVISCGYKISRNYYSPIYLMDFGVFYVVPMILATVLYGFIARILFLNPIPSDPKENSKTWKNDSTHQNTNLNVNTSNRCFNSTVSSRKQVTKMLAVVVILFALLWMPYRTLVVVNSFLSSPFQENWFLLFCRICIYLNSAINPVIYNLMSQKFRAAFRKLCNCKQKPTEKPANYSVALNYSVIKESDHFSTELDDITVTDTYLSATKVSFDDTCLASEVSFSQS
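Enhancer read-out: after compound pinning and an initial kinetic agonist-mode read, an EC20 of TRH (10 nM final) was injected and fluo-8 calcium signal (Ex 480/Em 530) followed at 1 s/cycle for 100 cycles in TRHR-expressing cells.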
TRHR agonist: TRH receptor (human) agonism; P34981; TRHR cells, calcium flux fluo-8, FDSS agonist mode; activation, % at 2 µM; 360,000 compounds, 0.18% hits; AID 493084; further: 0% is about no effect
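Steps: seed TRHR cells overnight; add fluo-8 no-wash Ca dye, RT 30 min–1.5 h; record 10 s baseline; pin-transfer compounds; monitor fluorescence 1 cycle/s for the agonist window. Calcium increases flag candidate agonists.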
D1 agonist: agonists of human D1 dopamine receptor. HEK293 T-REx D1 cells, calcium flux, agonist mode. AID 504660. activation, % at 2 µM. 360,000 compounds, 1% hits. P21728; further: 0% is about no effect
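Tetracycline-induced HEK293 TREx D1 cells, force-coupled to calcium signalling, were dye-loaded with a no-wash calcium kit. Compound was pin-added after a 10 s baseline. Fluorescence was read kinetically at 1 cycle/s for 180 s, with calcium rises flagged as agonism.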
D1 PAM: enhances dopamine response at the human D1 receptor; P21728; HEK293 TREx D1 cells, calcium flux, dopamine EC20 potentiation; potentiation, % at 10 µM; 360,000 compounds, 0.036% hits; in the data active means potentiation above about 30%; further: 0% is about no effect
D1 antag: blocks dopamine activation of the human D1 receptor. AID 504652. activity change, negative = inhibition, % at 10 µM. HEK293 TREx D1 cells, calcium flux, dopamine EC80; stronger effect = lower value. 360,000 compounds, 3.2% hits. P21728; in the data active means activity change below about -30%; further: on the % scale 0 is the no-effect control and ±100 the full control effect
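Tetracycline-induced HEK293 Trex D1 cells, force-coupled to calcium, dye-loaded; compounds added and read 180 s, then EC80 dopamine added and calcium flux tracked kinetically another 180 s.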
* marks the source's active call; other numbers are inactive results; ? = inconclusive; . = not tested or not shown. Most compounds without a hit are left out; they make up all but 4% or so of the library. Unless noted, no stated cut-off is given here; in the data, active means activation above about 30%; inactive means the rest.

SMILES	Glioma ERSR ind	TRHR enhancer	TRHR agonist	D1 agonist	D1 PAM	D1 antag
CC(=O)c1cccc(NC(=S)NC(=O)c2ccccc2Cl)c1	0%	5	0	6	-3	-31*
COc1cccc(-n2c(-c3ccco3)nc3c(cnn3-c3ccccc3C)c2=O)c1	0%	1	1	5	0	-10
CSc1ccc(NC(=O)Nc2ccc(C(=O)NCC(=O)O)cc2)cc1	6%	1	0	6	2	0
COc1cc(NC(=O)C(OC(=O)CNC(=O)c2ccccc2)c2ccccc2)cc(C(F)(F)F)c1 (configuration not stated)	.	9	-1	7	4	-8
Cc1ccccc1Cc1ccc(Cl)nn1	1%	-1	0	1	-5	-44*
Cc1nn(Cc2ccccc2)c(C)c1NC(=O)c1cc(-c2cccs2)on1	-1%	-10	0	10	-5	49
CC(C)(C)C(=O)Cn1ncc(Cl)c(Cl)c1=O	-14%	32*	0	11	-1	5
CCN(c1ccccc1)S(=O)(=O)c1ccc(C(=O)N(CCCN(C)C)c2nc3cc4c(cc3s2)OCO4)cc1	-6%	6	6	42*	-6	-25
COc1ccc(NC(=O)COc2ccc(N(C)S(=O)(=O)c3ccc(Cl)cc3)cc2)cc1OC	-5%	-4	0	17	-2	-25
Nc1ccc(C23CC4CC(CC(CO)(C4)C2)C3)cc1	0%	26	-1	10	-1	-4
O=C(COC(=O)CNC(=O)c1ccccc1)Nc1cc(C(F)(F)F)ccc1Cl	.	-1	1	0	2	5
N#C/C(=C/c1ccc(-c2ccc(S(N)(=O)=O)cc2)o1)c1nc2ccccc2s1	-3%	20	93*	265*	-9	-4
CCOC(=O)CSC1=NC(=O)/C(=C\c2ccc(Cl)cc2)S1	-6%	1	0	100*	-3	0
O=S(=O)(c1ccc(NC(=S)NCc2ccc(F)cc2)cc1)N1CCOCC1	-5%	-4	3	30*	-12	-49*
O=C(Nc1cccc(Cl)c1)OCCOc1ccccc1	3%	-3	0	8	-5	-31*
Cc1cccc(Cl)c1NC(=O)NCCCN1CCCCC1C (configuration not stated)	-1%	.	.	.	.	.
CC[N+](C)(C)c1ccc(/C=C/c2ccnc3ccccc23)cc1	-9%	.	.	.	.	.
CCCCN(C)CC(O)Cn1cc(/C=C/C(=O)c2cccs2)c2ccccc21 (configuration not stated)	-2%	-9	6	67*	-8	-20
CSc1cccc(NC(=O)CSc2nc3ccccc3o2)c1	3%	.	.	.	.	.
O=C1[C@H]2[C@H]3[C@H](O)[C@H](O)C/C(=N/OC[C@@H](O)COCc4ccco4)[C@@H]3CC[C@@H]2C(=O)N1c1cccc(Oc2ccccc2)c1	-6%	.	.	.	.	.
CN(C)C1(CN=Cc2cc(Cl)cc([N+](=O)[O-])c2O)CCCCC1	-6%	9	1	3	-5	4
Cc1ccc2c(c1)CN(CCNC(=O)c1cccc(Cn3cccn3)c1)CC(C)O2 (configuration not stated)	-1%	.	.	.	.	.
Cc1ccccc1CN(C)CC(=O)Nc1cccc(S(=O)(=O)N(C)c2ccccc2)c1	-10%	-4	1	14	-12	-41*
O=C(C1CCN(S(=O)(=O)c2cccc3cccnc23)CC1)N1CC=C(c2ccccc2)CC1	.	20	-1	1	-2	-44*
COC(=O)c1ccccc1NS(=O)(=O)c1ccc(F)cc1	-3%	-6	0	-1	-2	-36*
SMILES	Glioma ERSR ind	TRHR enhancer	TRHR agonist	D1 agonist	D1 PAM	D1 antag
CCN1CCCC1CNC(=O)c1cc(OC)c(OC)c(OC)c1 (configuration not stated)	-4%	6	0	2	7	0
COC(=O)c1cccc(C(=O)NCc2nc(-c3ccccc3NC(C)=O)oc2C)c1	-2%	.	.	.	.	.
CCOc1ccc(NS(=O)(=O)c2ccc(C(=O)N3CC(C)OC(C)C3)cc2)cc1 (configuration not stated)	?	4	15	113*	-10	-59*
CCc1ccccc1NC(=S)N(Cc1cccc(C)c1)c1cccnc1	-5%	-2	0	5	1	14
O=C1COc2ccc(C(=O)COC(=O)Cc3ccc(Cl)cc3)cc2N1	-3%	36*	1	6	4	1
COC(=O)c1cccc(NC(=O)c2nn(C)c(=O)c3ccccc23)c1	4%	40*	0	1	2	9
OC[C@@H]1CN(Cc2ccc(Cl)cc2)C[C@H](n2cnc3c(NC4CCC4)ncnc32)O1	3%	.	.	.	.	.
NC(=O)NN=C1c2cc(S(=O)(=O)N3CCOCC3)ccc2-c2ccc(S(=O)(=O)N3CCOCC3)cc21	-1%	.	.	.	.	.
Cc1cccc(NC(=S)NCCC(C)C)c1	1%	10	-1	227*	-5	0
COc1ccc(Nc2nc(-c3sc(C)nc3C)cs2)c(OC)c1	-6%	-8	-2	2	-18	-43*
Cc1ccccc1C(=O)Nc1nnc(-c2ccc(F)cc2)o1	-1%	5	0	-1	0	-37*
CCN1CCCc2cc(CN(CCN3CCOCC3)C(=S)Nc3cccc(Cl)c3)ccc21	-2%	-2	0	4	4	28
O=C(CSc1ncnc2ccccc12)c1cccs1	-4%	-5	-2	3	-6	-54*
CCc1cccc(NC(=O)Cn2nc(-c3ccc(OC)cc3)ccc2=O)c1	-1%	-4	0	3	0	-2
CC(NC(=O)CCl)c1ccccc1Br (configuration not stated)	-10%	2	0	0	-4	-4
Cc1c(Cl)ccc2sc(N3CCN(C(=O)C(C)C)CC3)nc12	1%	-2	0	10	2	.
Cc1cc(=O)n2[nH]c(C)c(-c3ccccc3)c2n1	-3%	7	-1	2	-3	5
c1ccc(COc2ccc(OCCCN3CCCC3)cc2)cc1	-10%	-1	1	26	-4	-25

Screens from PubChem.
